Test results reported in the supplement of paper PMC4466140.

Each binder was assayed against ScBbc1 (assay: SPOT peptide array binding signal intensity (averaged, normalized) (arbitrary units (background-subtracted, floor 0; scale differs between SH3 domains)); higher = stronger binding of the SH3 domain to the peptide).
Outline: (§1)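 E. coli BL21(DE3) was used to express GST-fused SH3 domains from four yeast species, which were then purified on glutathione Sepharose. These were incubated at 10 μg/ml in TBS-based blocking buffer overnight at 4°C on cellulose membranes carrying synthetic 15-mer peptides, in which cysteines were replaced by serines. Binding signal is the replicate average of normalized, background-subtracted spot intensity, in arbitrary units that differ between domains.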

| Binder | SPOT peptide array binding signal intensity |
| --- | --- |
| VPKEPAPAPPPEPDM | ≤ 0 |

The binders below were run against ScBem1-D1 in the same assay as above.
Outline: as §1

| Binder | SPOT peptide array binding signal intensity |
| --- | --- |
| VPKEPAPAPPPEPDM | ≤ 0 |

Each binder was assayed against ScBzz1-D1 in the same assay as above.
Outline: as §1

| Binder | SPOT peptide array binding signal intensity |
| --- | --- |
| VPKEPAPAPPPEPDM | ≤ 0 |

Each binder was assayed against ScBzz1-D2 in the same assay as above.
Outline: as §1

| Binder | SPOT peptide array binding signal intensity |
| --- | --- |
| VPKEPAPAPPPEPDM | 21 |

These binders were tested against ScCyk3 in the same assay as above.
Outline: as §1

| Binder | SPOT peptide array binding signal intensity |
| --- | --- |
| VPKEPAPAPPPEPDM | ≤ 0 |

The binders below were run against ScFus1 in the same assay as above.
Outline: as §1

| Binder | SPOT peptide array binding signal intensity |
| --- | --- |
| VPKEPAPAPPPEPDM | ≤ 0 |

These binders were tested against ScHof1 in the same assay as above.
Outline: as §1

| Binder | SPOT peptide array binding signal intensity |
| --- | --- |
| VPKEPAPAPPPEPDM | ≤ 0 |

Each binder was assayed against ScHse1 in the same assay as above.
Outline: as §1

| Binder | SPOT peptide array binding signal intensity |
| --- | --- |
| VPKEPAPAPPPEPDM | 7.25 |

These binders were tested against ScLsb1 in the same assay as above.
Outline: as §1

| Binder | SPOT peptide array binding signal intensity |
| --- | --- |
| VPKEPAPAPPPEPDM | ≤ 0 |

What follows are binders tested against ScLsb2 in the same assay as above.
Outline: as §1

| Binder | SPOT peptide array binding signal intensity |
| --- | --- |
| VPKEPAPAPPPEPDM | ≤ 0 |

The binders below were run against ScLsb3 in the same assay as above.
Outline: as §1

| Binder | SPOT peptide array binding signal intensity |
| --- | --- |
| VPKEPAPAPPPEPDM | ≤ 0 |

Each binder was assayed against ScLsb4 in the same assay as above.
Outline: as §1

| Binder | SPOT peptide array binding signal intensity |
| --- | --- |
| VPKEPAPAPPPEPDM | ≤ 0 |

The binders below were run against ScMyo3 in the same assay as above.
Outline: as §1

| Binder | SPOT peptide array binding signal intensity |
| --- | --- |
| VPKEPAPAPPPEPDM | 1170 |

The binders below were run against ScMyo5 in the same assay as above.
Outline: as §1

| Binder | SPOT peptide array binding signal intensity |
| --- | --- |
| VPKEPAPAPPPEPDM | 779 |

These binders were tested against ScNbp2 in the same assay as above.
Outline: as §1

| Binder | SPOT peptide array binding signal intensity |
| --- | --- |
| VPKEPAPAPPPEPDM | 10.5 |

Each binder was assayed against ScPex13 in the same assay as above.
Outline: as §1

| Binder | SPOT peptide array binding signal intensity |
| --- | --- |
| VPKEPAPAPPPEPDM | ≤ 0 |

What follows are binders tested against ScRvs167 in the same assay as above.
Outline: as §1

| Binder | SPOT peptide array binding signal intensity |
| --- | --- |
| VPKEPAPAPPPEPDM | ≤ 0 |

The binders below were run against ScSho1 in the same assay as above.
Outline: as §1

| Binder | SPOT peptide array binding signal intensity |
| --- | --- |
| VPKEPAPAPPPEPDM | ≤ 0 |

These binders were tested against ScSla1-D1-D2 in the same assay as above.
Outline: as §1

| Binder | SPOT peptide array binding signal intensity |
| --- | --- |
| VPKEPAPAPPPEPDM | 3.5 |

These binders were tested against ScSla1-D3 in the same assay as above.
Outline: as §1

| Binder | SPOT peptide array binding signal intensity |
| --- | --- |
| VPKEPAPAPPPEPDM | 6.5 |

These binders were tested against SpAbp1-D1 in the same assay as above.
Outline: as §1

| Binder | SPOT peptide array binding signal intensity |
| --- | --- |
| VPKEPAPAPPPEPDM | ≤ 0 |

These binders were tested against SpBbc1 in the same assay as above.
Outline: as §1

| Binder | SPOT peptide array binding signal intensity |
| --- | --- |
| VPKEPAPAPPPEPDM | 1.12 |

The binders below were run against SpBzz1-D1 in the same assay as above.
Outline: as §1

| Binder | SPOT peptide array binding signal intensity |
| --- | --- |
| VPKEPAPAPPPEPDM | ≤ 0 |

Each binder was assayed against SpBzz1-D2 in the same assay as above.
Outline: as §1

| Binder | SPOT peptide array binding signal intensity |
| --- | --- |
| VPKEPAPAPPPEPDM | 0.25 |

Each binder was assayed against SpCyk3 in the same assay as above.
Outline: as §1

| Binder | SPOT peptide array binding signal intensity |
| --- | --- |
| VPKEPAPAPPPEPDM | ≤ 0 |

These binders were tested against SpHof1 in the same assay as above.
Outline: as §1

| Binder | SPOT peptide array binding signal intensity |
| --- | --- |
| VPKEPAPAPPPEPDM | ≤ 0 |

The binders below were run against SpHof1-2 in the same assay as above.
Outline: as §1

| Binder | SPOT peptide array binding signal intensity |
| --- | --- |
| VPKEPAPAPPPEPDM | 6.38 |

The binders below were run against SpHof1-3 in the same assay as above.
Outline: as §1

| Binder | SPOT peptide array binding signal intensity |
| --- | --- |
| VPKEPAPAPPPEPDM | 20.2 |

These binders were tested against SpHse1 in the same assay as above.
Outline: as §1

| Binder | SPOT peptide array binding signal intensity |
| --- | --- |
| VPKEPAPAPPPEPDM | 1.5 |

Each binder was assayed against SpLsb1 in the same assay as above.
Outline: as §1

| Binder | SPOT peptide array binding signal intensity |
| --- | --- |
| VPKEPAPAPPPEPDM | ≤ 0 |

The binders below were run against SpLsb4 in the same assay as above.
Outline: as §1

| Binder | SPOT peptide array binding signal intensity |
| --- | --- |
| VPKEPAPAPPPEPDM | ≤ 0 |

The binders below were run against SpMyo1 in the same assay as above.
Outline: as §1

| Binder | SPOT peptide array binding signal intensity |
| --- | --- |
| VPKEPAPAPPPEPDM | 670 |

Each binder was assayed against SpNbp2 in the same assay as above.
Outline: as §1

| Binder | SPOT peptide array binding signal intensity |
| --- | --- |
| VPKEPAPAPPPEPDM | 21 |

These binders were tested against SpPex13 in the same assay as above.
Outline: as §1

| Binder | SPOT peptide array binding signal intensity |
| --- | --- |
| VPKEPAPAPPPEPDM | ≤ 0 |

What follows are binders tested against SpRvs167 in the same assay as above.
Outline: as §1

| Binder | SPOT peptide array binding signal intensity |
| --- | --- |
| VPKEPAPAPPPEPDM | ≤ 0 |

These binders were tested against SpSla1-D1-D2 in the same assay as above.
Outline: as §1

| Binder | SPOT peptide array binding signal intensity |
| --- | --- |
| VPKEPAPAPPPEPDM | 8 |

These binders were tested against SpSla1-D3 in the same assay as above.
Outline: as §1

| Binder | SPOT peptide array binding signal intensity |
| --- | --- |
| VPKEPAPAPPPEPDM | 8.5 |
